The entries come from a sample that favours the strongest signals as a whole.
What was measured:
Assay in all cases: glycan array binding signal (z-score within array); higher = stronger binding
Details in all cases: glycan notation: IUPAC condensed, linker removed
Glc(a1-4)Glc = molecular target: Glc(a1-4)Glc
Summary of the method: (§1)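 The binding signal is a Z-score computed within each array and averaged over linkers. Arrays of the same protein sequence at different concentrations or buffers were also averaged together. Data originate from 3228 arrays in the Consortium for Functional Glycomics database, kept only where the protein sequence was available.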

GlcA(b1-3)Gal = molecular target: GlcA(b1-3)Gal
Summary of the method: as §1

[1] = molecular target: GlcNAc(a1-3)Gal(b1-4)GlcNAc
Summary of the method: as §1

[2] = molecular target: GlcNAc(a1-4)Gal(b1-4)GlcNAc(b1-3)Gal(b1-4)GlcNAc(b1-3)Gal(b1-4)GlcNAc
Summary of the method: as §1

[3] = molecular target: GlcNAc(a1-6)Gal(b1-4)GlcNAc
Summary of the method: as §1

[4] = molecular target: GlcNAc(b1-2)Man(a1-3)[GlcNAc(b1-2)Man(a1-6)]Man(b1-4)GlcNAc(b1-4)GlcNAc
Summary of the method: as §1

[5] = molecular target: GlcNAc(b1-2)Man(a1-3)[GlcNAc(b1-4)][GlcNAc(b1-2)Man(a1-6)]Man(b1-4)GlcNAc(b1-4)[Fuc(a1-6)]GlcNAc
Summary of the method: as §1

[6] = molecular target: GlcNAc(b1-2)[GlcNAc(b1-6)]Man(a1-6)[GlcNAc(b1-2)Man(a1-3)]Man(b1-4)GlcNAc(b1-4)GlcNAc
Summary of the method: as §1

[7] = molecular target: GlcNAc(b1-2)[GlcNAc(b1-6)]Man(a1-6)[GlcNAc(b1-2)Man(a1-3)]Man(b1-4)GlcNAc(b1-4)[Fuc(a1-6)]GlcNAc
Summary of the method: as §1

[8] = molecular target: GlcNAc(b1-3)Gal(b1-3)GalNAc
Summary of the method: as §1

[9] = molecular target: GlcNAc(b1-3)Gal(b1-4)GlcNAc(b1-3)Gal(b1-4)GlcNAc
Summary of the method: as §1

[10] = molecular target: GlcNAc(b1-3)Gal(b1-4)GlcNAc(b1-3)Gal(b1-4)GlcNAc(b1-3)Gal(b1-4)GlcNAc(b1-3)Gal(b1-4)GlcNAc(b1-2)[GlcNAc(b1-3)Gal(b1-4)GlcNAc(b1-3)Gal(b1-4)GlcNAc(b1-3)Gal(b1-4)GlcNAc(b1-3)Gal(b1-4)GlcNAc(b1-6)]Man(a1-6)[GlcNAc(b1-3)Gal(b1-4)GlcNAc(b1-3)Gal(b1-4)GlcNAc(b1-3)Gal(b1-4)GlcNAc(b1-3)Gal(b1-4)GlcNAc(b1-2)Man(a1-3)]Man(b1-4)GlcNAc(b1-4)[Fuc(a1-6)]GlcNAc
Summary of the method: as §1

[11] = molecular target: GlcNAc(b1-3)Gal(b1-4)GlcNAc(b1-3)[GlcNAc(b1-3)Gal(b1-4)GlcNAc(b1-3)]GalNAc
Summary of the method: as §1

[12] = molecular target: GlcNAc(b1-3)Gal(b1-4)GlcNAc(b1-6)[GlcNAc(b1-3)Gal(b1-3)]GalNAc
Summary of the method: as §1

GlcNAc(b1-3)Man = molecular target: GlcNAc(b1-3)Man
Summary of the method: as §1

[13] = molecular target: Man(a1-2)Man(a1-3)[Man(a1-6)]Man(a1-6)[Man(a1-2)Man(a1-3)]Man(b1-4)GlcNAc(b1-4)GlcNAc
Summary of the method: as §1

[14] = molecular target: Man(a1-2)Man(a1-6)[Man(a1-3)]Man(a1-6)[Man(a1-2)Man(a1-2)Man(a1-3)]Man
Summary of the method: as §1

[15] = molecular target: Man(a1-3)[Man(a1-6)]Man(a1-6)[Man(a1-2)Man(a1-3)]Man(b1-4)GlcNAc(b1-4)GlcNAc
Summary of the method: as §1

[16] = molecular target: Neu5Ac(a2-3)Gal(b1-3)GalNAc(b1-4)[Neu5Ac(a2-3)]Gal(b1-4)Glc
Summary of the method: as §1

[17] = molecular target: Neu5Ac(a2-3)Gal(b1-3)[Neu5Ac(a2-6)]GlcNAc(b1-3)[Fuc(a1-3)[Gal(b1-4)]GlcNAc(b1-6)]Gal(b1-4)Glc
Summary of the method: as §1

[18] = molecular target: Neu5Ac(a2-3)Gal(b1-4)GlcNAc(b1-2)Man(a1-3)[GlcNAc(b1-4)][Neu5Ac(a2-3)Gal(b1-4)GlcNAc(b1-2)Man(a1-6)]Man(b1-4)GlcNAc(b1-4)GlcNAc
Summary of the method: as §1

[19] = molecular target: Neu5Ac(a2-3)Gal(b1-4)GlcNAc(b1-3)Gal(b1-4)GlcNAc(b1-3)[Neu5Ac(a2-3)Gal(b1-4)GlcNAc(b1-3)Gal(b1-4)GlcNAc(b1-6)]GalNAc
Summary of the method: as §1

[20] = molecular target: Neu5Ac(a2-3)Gal(b1-4)GlcNAc(b1-3)Gal(b1-4)GlcNAc(b1-6)[Gal(b1-3)]GalNAc
Summary of the method: as §1

[21] = molecular target: Neu5Ac(a2-3)GalNAc(b1-4)GlcNAc
Summary of the method: as §1

[22] = molecular target: Neu5Ac(a2-6)Gal(b1-4)GlcNAc(b1-2)Man(a1-3)Man(b1-4)GlcNAc(b1-4)GlcNAc
Summary of the method: as §1

[23] = molecular target: Neu5Ac(a2-6)Gal(b1-4)GlcNAc(b1-3)Gal(b1-3)GlcNAc
Summary of the method: as §1

[24] = molecular target: Neu5Ac(a2-8)Neu5Ac(a2-3)Gal(b1-3)GalNAc(b1-4)[Neu5Ac(a2-3)]Gal(b1-4)Glc
Summary of the method: as §1

[25] = molecular target: Neu5Ac9Ac(a2-6)Gal(b1-4)GlcNAc
Summary of the method: as §1

[26] = molecular target: Neu5Gc(a2-3)Gal(b1-4)[Fuc(a1-3)]GlcNAc
Summary of the method: as §1

[27] = molecular target: Neu5Gc(a2-8)Neu5Gc(a2-6)Gal(b1-4)GlcNAc
Summary of the method: as §1

B1: SSR2 (Sclerotium rolfsii) (protein)
chain: MVYKITVRVYQTNPDAFFHPVEKTVWKYANGGTWSITDDQHVLTMGGSGTSGTLRFHADNGESFTATFGVHNYKRWCDIVTNLAADETGMVINQQYYSQKNREEARERQLSNYQVKNAKGRNFQIVYTEAEGNDLHANLIIG
glycan array binding signal (z-score) (Glc(a1-4)Glc): -0.262
glycan array binding signal (z-score) (GlcA(b1-3)Gal): -0.282
glycan array binding signal (z-score) [1]: 3.71
glycan array binding signal (z-score) [2]: 6.99
glycan array binding signal (z-score) [3]: 0.528
glycan array binding signal (z-score) [4]: 6.77
glycan array binding signal (z-score) [5]: 2.85
glycan array binding signal (z-score) [6]: 4.32
glycan array binding signal (z-score) [7]: 4.49
glycan array binding signal (z-score) [8]: 3.63
glycan array binding signal (z-score) [9]: 0.873
glycan array binding signal (z-score) [10]: 1.3
glycan array binding signal (z-score) [11]: 0.552
glycan array binding signal (z-score) [12]: 1.62
glycan array binding signal (z-score) (GlcNAc(b1-3)Man): -0.149
glycan array binding signal (z-score) [13]: -0.276
glycan array binding signal (z-score) [14]: -0.303
glycan array binding signal (z-score) [15]: -0.244
glycan array binding signal (z-score) [16]: -0.28
glycan array binding signal (z-score) [17]: -0.288
glycan array binding signal (z-score) [18]: -0.284
glycan array binding signal (z-score) [19]: -0.267
glycan array binding signal (z-score) [20]: 0.625
glycan array binding signal (z-score) [21]: -0.279
glycan array binding signal (z-score) [22]: -0.286
glycan array binding signal (z-score) [23]: -0.286
glycan array binding signal (z-score) [24]: -0.271
glycan array binding signal (z-score) [25]: -0.291
glycan array binding signal (z-score) [26]: -0.284
glycan array binding signal (z-score) [27]: -0.286
